# Mac1 fbg enh: enhancers of human CD11b/CD18 binding to fibrinogen. 93,000 compounds, 0.07% hits. P05107+P11215. activation, % at 10 µM. K562 CD11b/CD18 adhesion to fibrinogen, ATPlite luminescence;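 active means 10 µM primary screen giving 50% or more activity, confirmed by 40% or more on retest at that dose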
# CYP2C9 act: CYP2C9 (human) activation; P11712; recombinant CYP2C9, luciferin-H conversion, luminescence; active compounds read high; factor 1 = untreated enzyme, 0 = blocked; activation factor at 5 µM; 96,000 compounds, 1.4% hits; AID 1024;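 active means activation factor of 2 or more for CYP2C9 at a 5 µM dose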;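 further: 0 = sulfaphenazole-blocked wells and 1 = vehicle-only wells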
# CYP2C19 activ: increases human CYP2C19 enzyme activity; P33261; recombinant CYP2C19, luciferin-H EGE luminescence; active compounds read high; 0 = fully inhibited enzyme, 1 = untreated enzyme; activation factor at 5 µM; 96,000 tested, under 10 active;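 active means activation factor of at least 2 at 5 µM in the primary screen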;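 further: 0 = wells with 2.5 mM tranylcypromine and 1 = vehicle-only wells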
# CYP2C9 inh: blocks human cytochrome P450 2C9 | inhibition, % at 5 µM | 96,000 compounds, 20% hits | CYP2C9 Supersomes, luciferin-H conversion, luminescence | P11712 | AID 777;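 active means blocking of liver enzyme CYP2C9 beyond about 50% at 5 µM, limit read from the data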
# CYP2C19 inhib: human CYP2C19 inhibition | AID 778 | inhibition, % at 5 µM | P33261 | 96,000 compounds, 21% hits | CYP2C19 Supersomes, luciferin-H EGE luminescence, 30 min;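 active means CYP2C19 inhibition above a set limit at 5 µM in the primary screen, cut at about 50% in these data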;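 further: plate controls were negative control wells for no effect and 2.5 mM tranylcypromine positive control for full effect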
# CD11b adhes inh: blocks human CD11b/CD18 adhesion to fibrinogen; inhibition, % at 10 µM; 93,000 compounds, 0.54% hits; K562 CD11b/CD18 adhesion to fibrinogen, ATPlite luminescence; Mn2+ added to activate the integrin; P05107+P11215;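 active means primary inhibition of 50% or more at 10 µM, then 40% or more on retest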
# * marks the source's active call; other numbers are inactive results; . = not tested or not shown. A selection: hits, their analogues and other compounds. The true share with any hit is near 28%.
SMILES,Mac1 fbg enh,CYP2C9 act,CYP2C19 activ,CYP2C9 inh,CYP2C19 inhib,CD11b adhes inh
O=C(CN1CCOCC1)Nc1ncc(Cc2cccc3ccccc23)s1,-1,1.1,0.7,-5,27,-31
c1ccc(N2CCN(c3nnc(Cc4cccnc4)c4ccccc34)CC2)nc1,.,0.7,0.5,26,53*,.
CC(C)c1nc(-c2c(N)n(C)c(=O)n(C)c2=O)sc1C(=O)C(C)(C)C,10,1,0.2,-1,76*,0
CCCCc1ccc(-c2nc(NC(=O)C3C4CCC(O4)C3C(=O)O)sc2C)cc1 (configuration not stated),.,1.1,0.9,-8,6,.
O=C(CSCc1ccccc1)N/N=C/c1ccccc1OCc1ccccc1,-1,0.4,0.9,60*,14,21
Cc1c(C(=O)OCC(C)C)[nH]c2c1C(=O)CC(c1cccs1)C2 (configuration not stated),2,0.1,0.2,92*,80*,10
Cc1ccc(-c2nc(C3CCCN(S(=O)(=O)c4ccc(C)cc4)C3)no2)cc1 (configuration not stated),2,0.4,0.4,57*,58*,28
CCOC(=O)C(C)(C)C(=O)C(C)(C)C(O)c1ccccn1 (configuration not stated),0,1,0.5,-1,51*,2
CC(C)CC(=O)OC1C(N2CCOCC2)c2c(ccc(/C=C/C(=O)N3CCOCC3)c2O)OC1(C)C (configuration not stated),-3,.,.,.,.,-2
O=C1c2ccccc2NC(c2ccccc2)N1c1ccc(O)cc1 (configuration not stated),-2,0.6,0.8,45,21,-5
O=C(COC(=O)C1c2ccccc2Oc2ccccc21)Nc1ccc2c(c1)OCO2,20,0.4,0.8,58*,19,-1
CCOC(=O)c1ccc(NC(=O)COc2ccc(S(=O)(=O)N3CCCC3)cc2)cc1,1,0.7,0.9,25,7,-9
CCc1nc2ccccc2n1Cc1cc(=O)n2cc(C)ccc2n1,0,0.6,0.8,36,16,-7
CC(=O)c1cccc(NS(=O)(=O)c2ccc(N/C=C\C(=O)c3ccc(C)cc3)cc2)c1,-3,0.4,0.8,65*,15,-6
COc1ccc(-c2cccc(C(=O)NCC(=O)O)c2)cc1,2,0.8,1,23,5,-38
O=C(c1ccco1)N(CCC(c1ccccc1)c1ccco1)Cc1ccc(F)cc1 (configuration not stated),.,0.1,0.7,85*,34,.
O=C(NCc1ccco1)c1ccc(C(=O)NCc2ccco2)s1,-3,0.7,1,33,5,-4
COC(=O)c1cc(-c2cccc(OC)c2)n[nH]1,-5,1,0.3,4,70*,-11
CCOC(=O)c1[nH]c(C)c(C(=O)N2CCN(c3ccc(F)cc3)CC2)c1C,5,0.2,0.2,77*,79*,-25
O=C1Nc2ccccc2/C1=C/C(=O)c1cccs1,-3,2.5*,0.7,-153,32,5
c1ccc(-c2cc(N3CCCCCC3)n[nH]2)cc1,0,0.8,0.8,24,22,-36
O=C(Oc1ccc2ccccc2c1Br)N1CCCCCC1,.,1.2,1.1,-24,-9,.
COC(=O)c1ccccc1NC(=O)COC(=O)CSCC(=O)N1CCOCC1,-3,1,0.9,-3,7,4
O=C(O)Cn1nnnc1SCC(=O)Nc1ccc(OC(F)(F)F)cc1,-5,1.1,1.2,-14,-18,7
COc1ccc(Cl)cc1N(CC(=O)Nc1ccccc1C(=O)NCc1ccco1)S(C)(=O)=O,0,0.5,0.5,51*,46,10
SMILES,Mac1 fbg enh,CYP2C9 act,CYP2C19 activ,CYP2C9 inh,CYP2C19 inhib,CD11b adhes inh
C/C(Cl)=C\Cn1c(Nc2ccc(C)cc2)nc2c1c(=O)n(C)c(=O)n2C,0,0.9,1,7,4,-15
CCCOC(=O)Nc1ccc(N2CCCCC2)cc1,-6,1.2,1.1,-20,-8,5
COc1ccc(Cc2nnc(SCc3nc4ccccc4c(=O)[nH]3)o2)cc1,1,0.8,0.7,18,26,-39
CC(=O)c1cccc(NC(=O)CN(c2ccccc2F)S(C)(=O)=O)c1,-4,0.5,0.5,49,54*,0
CCOC(=O)c1sc(N)c(C#N)c1CSc1nnc(C2CCCCC2)n1N,0,0.2,0.6,78*,44,-4
Cc1cc(C)n(-c2nc3ccccc3nc2N2CCN(C(=O)c3ccc(Cl)cc3)CC2)n1,0,0.4,0.5,60*,48,-4
COc1ccc(Cn2c3nc4ccccc4nc3c3c(=O)n(Cc4ccco4)c(C)nc32)cc1,55,0.7,1,26,0,-12
Cc1onc(-c2c(F)cccc2Cl)c1C(=O)NCCc1ccc(S(N)(=O)=O)cc1,2,1.1,0.7,-7,28,10
CC1CCN(CCCn2c(=S)[nH]c3ccccc3c2=O)CC1,-1,1.1,1,-13,4,6
CCOC(=O)c1cnc(SCc2nc(N)nc(Nc3ccccc3OC)n2)nc1N,4,0.4,0.8,60*,21,11
CS(=O)(=O)N(CCc1ccccc1)CC(=O)NCc1ccccn1,4,0.8,0.6,18,36,-2
COc1cc2c(cc1NC(=O)C(C)NCc1ccccc1)oc1ccccc12 (configuration not stated),-1,.,.,.,.,7
COc1ccccc1-c1c(C(F)(F)F)oc2cc(OC(=O)c3ccccc3[N+](=O)[O-])ccc2c1=O,6,0.4,0.5,62*,55*,0
COc1ccc(Br)cc1C(=O)Nc1ccccc1-c1ccccc1,-1,0.8,0.7,17,31,-17
COc1cccc(C(=O)NCC(=O)N/N=C/c2cccs2)c1,-5,.,.,.,.,1
Cc1[nH]nc2c1C(c1ccc(F)cc1)C(C#N)=C(N)O2 (configuration not stated),-2,0.7,0.5,33,48,0
CC(=O)Nc1ccc(N2C(=O)CC(c3ccccc3)CC2=O)cc1,.,1,1,-1,-5,.
O=C(Cc1ccc(F)cc1)Nc1ccccc1Sc1ccccc1,-8,.,.,.,.,10
CC(C)c1cc(=O)oc2c3c4c(cc12)CCCN4CCC3,-1,0.9,0.1,13,87*,-8

# Bioassay records deposited in PubChem BioAssay by Sanford-Burnham Center for Chemical Genomics.
